Results from PubChem BioAssay (NCATS).
Records with an inconclusive call do not appear. Calls of active or inactive are those of the source. Calls follow the shape of the dose curve; as a rule, active = well fitted cell-killing curve with a large enough effect; inconclusive = small, poorly fitted or top-dose-only effect; inactive = flat fitted curve, though single readings scatter.

Experiment: Cell Viability - LYMP2-012 (AID 982);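 also: cellular ATP by luciferase luminescence where a drop means cytotoxicity; cells exposed to compound for one day before reading; 0% = DMSO only and full loss = 92 µM tetraoctylammonium bromide; nearly all actives have a fitted effect of over 55% in size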
Details: LYMP2-012 lymphoblastoid cell viability qHTS; series mostly up to 92.2 µM; activity change, negative = cytotoxicity: at the top concentration
From the text: NIH Chemical Genomics Center [NCGC]
NIH Molecular Libraries Screening Centers Network [MLSCN]
National Institutes of Environmental Health Sciences [NIEHS]
National Toxicology Program [NTP]
We have developed a 1536-well cell-based assay for quantitative high throughput screening (qHTS) against a number of cell lines to determine in vitro cytotoxicity of small molecules. This particular assay uses a human lymphoblastoid cell line (LYMP2-012) purchased from Coriell Institute for Medical Research.
NCGC Assay Protocol Summary:
The CellTiter-Glo luminescent cell viability assay (Promega) is a homogeneous method to measure the number of viable cells in culture. The end point readout of this assay is based on quantitation of intracellular ATP, an indicator of metabolic activity, using the luciferase reaction. Luciferase catalyzes the oxidation of beetle Luciferin to oxyluciferin and light in the presence of ATP. The luminescent signal is proportional to amount of ATP present.
Using the CellTiter-Glo luminescent cell viability assay, the amount of cellular ATP was measured in the lymphoblastoid cell line with complete culture medium following compound treatment for 24 hours. The assay was performed in opaque white Kalypsys 1536-well plates. In the screen, tetraoctylammonium bromide was used as positive control. Library compounds were measured for their ability to cause acute toxicity in the cell line, as reflected by a decrease in intracellular ATP levels, in a concentration-dependent manner. […] AC50 values were determined from concentration-response data modeled with the standard Hill equation.
qHTS protocol for CellTiter Glo lymphoblastoid cellular assay
[Step] [Parameter] [Value] [Description]
1. Reagent; 5 uL; 2500 lymphoblastoid cells/well
2. Time; 5 hr; 37 C incubation
4. Controls; 23 nL; Tetraoctylammonium bromide 6.4pM to 92 uM
5. Time; 24 hr; 37 C incubation
6. Reagent; 5 uL; CellTiter Glo reagent
7. Time; 30 min; Room Temperature
8. Detection; Luminescence; Viewlux plate reader
Keywords: cell viability, cytotoxicity, lymphoblastoid cell line, luminescence, NTPHTS, NTPHTS_NCGC, NIEHS, DSSTox, MLSMR, MLSCN, NIH Roadmap, qHTS, NCGC

SMILES	activity change, negative = cytotoxicity	outcome
Nc1ccc(S(=O)(=O)Nc2nccs2)cc1	-23.3% (inactive)	
Cc1cc2nc3c(=O)[nH]c(=O)nc-3n(C[C@H](O)[C@H](O)[C@H](O)CO)c2cc1C	-2.76% (inactive)	
CC1(C)[C@@H]2CC[C@@]1(C)C(=O)C2	-18% (inactive)	
O=C1O[C@H]([C@@H](O)CO)C(O)=C1O	-5.41% (inactive)	
CCCCCCCCCCCCOS(=O)(=O)O		inactive
Oc1cccc(O)c1	-15.4% (inactive)	
[Cl][In]([Cl])[Cl]	9.82% (inactive)	
CC12CCC(CC1)C(C)(C)O2	1% (inactive)	
NCCNCCNCCNCCN	-10.1% (inactive)	
O=C1c2c(O)cccc2Cc2cccc(O)c21	-5.17% (inactive)	
C[C@]12C[C@H](O)[C@H]3[C@@H](CCC4=CC(=O)CC[C@@]43C)[C@@H]1CC[C@@H]2C(=O)CO	-17% (inactive)	
Cc1cc(CC(=O)O)n(C)c1C(=O)c1ccc(Cl)cc1	-23.7% (inactive)	
CCCCOC(=O)c1ccc(O)cc1	-2.8% (inactive)	
COc1ccccc1O		inactive
NCCNCCNCCN	-1.52% (inactive)	
NC(=O)c1ncn([C@@H]2O[C@H](CO)[C@@H](O)[C@H]2O)n1	-17.3% (inactive)	
